Assay outcomes from PubChem BioAssay.
PI5P4K alpha inh: PI5P4K alpha (human) kinase inhibition | P48426 | PI5P4Kalpha enzyme, ADP-Glo luminescence, 60 min; hits give low values | max response, % | 1.2% of 330,000 active | AID 652105; active means max response of -50% or lower; inconclusive means between -30% and -50%; inactive means -30% or higher; further: value at the top dose of about 77 µM; on the % scale 0 is the no-effect control and ±100 the full control effect
Target sequence (P48426 whole entry, looked up): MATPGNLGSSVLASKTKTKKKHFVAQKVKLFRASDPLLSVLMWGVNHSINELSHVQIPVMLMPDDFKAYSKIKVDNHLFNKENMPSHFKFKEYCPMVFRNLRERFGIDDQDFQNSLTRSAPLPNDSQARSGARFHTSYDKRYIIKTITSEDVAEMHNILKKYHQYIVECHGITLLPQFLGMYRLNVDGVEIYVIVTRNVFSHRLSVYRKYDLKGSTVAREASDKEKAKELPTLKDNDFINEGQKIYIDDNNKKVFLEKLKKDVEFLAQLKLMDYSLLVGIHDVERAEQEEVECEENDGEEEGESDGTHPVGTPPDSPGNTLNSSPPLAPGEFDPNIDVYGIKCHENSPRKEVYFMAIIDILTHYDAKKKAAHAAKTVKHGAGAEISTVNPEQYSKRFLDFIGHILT
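PI5P4Kalpha ADP-Glo assay; 5 microM ATP final; 60 min RT reaction; HEPES pH 7.4/EGTA/CHAPS, 5% DMSO; controls lacking substrate or enzyme; luminescent end-point.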
POLI inh: blocks human DNA polymerase iota activity; Q9UNA4; Pol iota fluorescent replication assay, 10 min; Potency, µM (series often up to 115 µM), for inactives: at the top dose activity, negative = inhibition, actives largely listed as inhibitors; 1% of 390,000 active; further: potency means the concentration at half of the fitted maximal effect
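Pol iota at 10 nM preincubated 15 min with compounds at room temperature; reaction started with fluorescent substrate, 50 nM final. Fluorescence read kinetically at 0 and 10 min; buffer-only wells as negative control.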
Pol beta inh: blocks human DNA polymerase beta activity | 1.3% of 340,000 active | Potency, µM (highest dose often 114 µM), for the others: at the highest dose activity change, negative = inhibition, hits mostly inhibitors | P06746 | Pol beta primer extension/strand displacement, fluorescence kinetic; further: potency means the concentration at half of the fitted maximal effect; on the % scale 0 is the no-effect control and ±100 the full control effect
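Homogeneous kinetic assay of primer extension and strand displacement by 10 nM Pol beta, preincubated 15 min at room temperature with compound before 50 nM substrate (final) was added. Read at 0 and 10 min; four-parameter Hill fit.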
POLK inh: blocks human DNA polymerase kappa activity. Q9UBT6. Potency, µM (series often up to 107 µM), inactives show at the top dose activity, negative = inhibition, hits mostly inhibitors. purified Pol kappa, fluorescent DNA synthesis assay, 10 min. 0.53% of 400,000 active; further: potency means the concentration at half of the fitted maximal effect; on the % scale 0 is the no-effect control and ±100 the full control effect
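50 nM final substrate added after 15 min RT preincubation of 10 nM Pol kappa with compound; fluorescence read at 0 and 10 min.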
ALOX12 inh: blocks human arachidonate 12S-lipoxygenase | P18054 | purified 12hLO, xylenol orange hydroperoxide absorbance | 1.1% of 580,000 active | AID 1671190 | Potency, µM (top dose mostly 108 µM), inactives show top-dose activity change, negative = inhibition, actives largely listed as inhibitors; further: potency means the concentration at half of the fitted maximal effect; on the % scale 0 is the no-effect control and ±100 the full control effect
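Purified human 12hLO (150 nM final) in 25 mM Hepes, 0.01% Triton X-100, pH 7.0 was preincubated 15 min at room temperature with compound. Then 40 uM arachidonic acid was added, 30 min. Hydroperoxide was read by Fe-XO absorbance ratio 573/405 nm.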
POLH inh: DNA polymerase eta (human) inhibition; Q9Y253; recombinant Pol eta, fluorescent DNA replication assay; Potency, µM (series often up to 114 µM), inactives show at the highest dose activity change, negative = inhibition, most hits filed as inhibitors; 1.2% of 390,000 active; AID 588591; further: potency means the concentration at half of the fitted maximal effect; on the % scale 0 is the no-effect control and ±100 the full control effect
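Fluorescent replication assay: 50 nM final substrate added after a 15 min room-temperature compound preincubation with 10 nM enzyme. Signal taken at 0 min and again at 10 min.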
* marks the source's active call; other numbers are inactive results; ? = inconclusive; . = no result shown; ! = not confirmed by another sample; [ ] = remark or other dose. A selection: hits, their analogues and other compounds. The true share with any hit is near 2.9%. Unless noted, the call rests on the fitted dose curve; in most records, active means well fitted inhibition curve with a large enough effect; inconclusive means small, poorly fitted or top-dose-only effect, or another doubt; inactive means no such curve, though single readings can be large or run the other way.

SMILES | PI5P4K alpha inh | POLI inh | Pol beta inh | POLK inh | ALOX12 inh | POLH inh
O=C(CCS(=O)(=O)c1ccccc1)Nc1ccc2c(c1)OCO2 | ? | ? | 11µM* | ? | 31% | -8%
O=C(CNc1cc(S(=O)(=O)N2CCCCC2)ccc1N1CCCCC1)Nc1ccc(F)cc1 | . | . | . | . | 10µM* | .
CSc1ccccc1C(=O)Nc1ccccc1C | 5 | 76% | 5% | -3% | -5% | -14%
O=C(CCc1ccccc1)N1CCCCCC1CN1CCOCC1 (centres undefined) | . | . | . | . | 5% | .
COCCNc1oc(-c2cccs2)nc1S(=O)(=O)c1ccc(C)cc1 | 3 | 31% | ? | -1% | -20% | -9%
Cc1[nH]n(-c2ccccc2)c(=O)c1C(c1cc(Cl)ccc1O)c1c(C)[nH]n(-c2ccccc2)c1=O | . | ? | 18% | -9% | ? | ?
CCOc1ccc(CCNC(=O)c2nnn(CC(=O)Nc3ccc(OC)cc3)c2N)cc1OCC | 5 | 25% | 16% | -5% | -9% | -5%
CCN1C(=O)[C@H]2[C@@H](c3ccc(-c4ccc(Cl)c(Cl)c4)cc3)N[C@@](C)(C(=O)OC)[C@H]2C1=O | 0 | -28% | . | -5% | 40µM* | -16%
CCSc1nc2c(c(=O)[nH]1)C(c1ccc(C)cc1)C1=C(CCCC1=O)N2 (centres undefined) | -1 | 47% | 2% | 3% | -4% | 0%
O=C(NNc1ccccc1C(F)(F)F)c1sccc1Br | -3 | ? | -8% | -6% | 40µM* | -8%
Cc1cc(NS(=O)(=O)c2ccc(NC(=O)c3ccco3)cc2)nc(C)n1 | 0 | -4% | -1% | -8% | -14% | ?
COc1cc(/C=C(\C#N)c2nc3ccccc3[nH]2)cc(Cl)c1OCc1ccccc1Cl | . | 69% | 3.2µM* | -8% | 0% | ?
COc1ccc(N)c2c1C(=O)c1ccccc1C2=O | 1 | ? | ? | ? | 11% | -20%
CNC(=S)N/N=C(\C)c1ccc(Cl)c(Cl)c1 | -10 | 161% | 0% | -12% | 40µM* | -16%
Cn1nc(-c2ccc(C(=O)N3CCCC3)cc2)c2ccccc2c1=O | . | . | . | . | 22% | .
COc1ccc(C(CC(=O)c2ccc(C)cc2)Sc2ccccc2N)cc1 (centres undefined) | -1 | . | . | . | 50µM* | -11%
CCCCCn1nc(C(=O)Nc2cc(OC)c(OC)cc2C)c2ccccc2c1=O | . | . | . | . | -13% | .
CCOC(=O)C(=CNNc1cccc(Cl)c1)C(=O)OCC | 9 | 102% | -3% | -15% | 13µM* | -3%
COc1cc(OC)c2ccc(=O)oc2c1C(CC(=O)N1CCCCC1)c1ccc2c(c1)OCO2 (centres undefined) | . | 89µM* | . | ? | . | .
Cc1cc(C=C2C(=O)c3ccccc3C2=O)c(C)n1-c1cccc(C(=O)O)c1 | -16 | ? | ? | ? | ? | 45µM*
CN1CCOc2c(C(=O)N3CC[S+](=O)([O-])CC3)cc(N3CCOCC3)cc21 | . | . | . | . | 7%[176 µM] | .
N#CC1=C(Nc2ccccc2Cl)SC2(CCCC2)NC1=O | -51* | . | . | . | . | .
CC(=O)Nc1ccc(S(=O)(=O)CC(=O)CS(=O)(=O)c2ccc(NC(C)=O)cc2)cc1 | -6 | . | . | . | -13% | 35µM*
Cc1ccc2nc(Cl)c(C3CC(c4ccco4)=NN3C(=O)CCCC(=O)O)cc2c1 (centres undefined) | 2 | 16µM* | -4% | 35µM* | -27% | ?
COc1cc(-c2c(C#N)c(=O)[nH]c3c2c(C)nn3-c2ccccc2)ccc1O | -63* | 19% | 22% | -3% | -6% | 5%
SMILES | PI5P4K alpha inh | POLI inh | Pol beta inh | POLK inh | ALOX12 inh | POLH inh
COc1ccc(C2=C(O)C(=O)N(Cc3ccc(C)cc3)C2c2ccc(F)cc2)cc1 (centres undefined) | . | . | . | . | 18µM* | .
Cc1ccc(/C=C/C(=O)Nc2ccc(S(N)(=O)=O)cc2)o1 | -54* | ? | 3% | -28% | ? | -20%
C=CC(=O)NC(NC(=O)C=C)c1ccccc1 | . | . | . | . | -2% | .
CC(C)C(=O)N1CCN(c2ccccc2NC(=S)NC(=O)c2cccs2)CC1 | -18 | 8% | -7% | 11% | ? | -19%
O=C1S/C(=C\C=C\c2ccco2)C(=O)N1c1ccc(O)cc1 | -87* | 32µM* | 7.9µM* | ? | 40µM* | ?
COc1cc(OC)cc(C(=O)Nc2ccc3oc(-c4ccncc4)nc3c2)c1 | . | . | . | . | -14% | .
C(=C\c1ccnc2ccccc12)/c1ccnc2ccccc12 | . | 2% | . | 5% | . | .
COc1cc(C(=O)Nc2ccc(C)c(S(=O)(=O)N3CCCCCC3)c2)cc(OC)c1OC | . | . | . | . | 12% | .
CC(=O)COC(=O)c1cc2ccccc2[nH]1 | . | . | . | . | -4% | .
C/C(=N/Nc1ccccc1)c1ccc([N+](=O)[O-])cc1 | . | . | . | . | 1.6µM* | .
COc1cc(Nc2cc3[nH]c(-c4ccccn4)cc3cn2)cc(C(F)(F)F)c1 | . | . | . | . | -29% | .
C=CCc1ccccc1OCC(O)CN1CCN(c2ccccc2)CC1 (centres undefined) | . | 79µM* | -5% | ? | ? | -18%
CC(C)NC(=O)CSc1nc(NC2CC2)c2ccccc2n1 | . | . | . | . | 37% | .
Cc1ccc(/C=C2\SC(N3CCN(C(c4ccccc4)c4ccccc4)CC3)=NC2=O)o1 | ? | -12% | 40µM* | -8% | 3.5µM* | -1%
CC(=O)c1cccc(NC(=O)Cn2cc(C(=O)c3cccc(Cl)c3)c(=O)c3ccc(C)nc32)c1 | . | 89µM* | 15% | -7% | -12% | -1%
Cc1ccc(C(=O)c2sc(Nc3cc(C)cc(C)c3)nc2N)cc1 | . | . | . | . | -15% | .
CC(NC(=O)NCCNc1ncccn1)c1cccnc1 (centres undefined) | . | . | . | . | 15% | .
COc1ccc(CC2=CC(=O)c3ccccc3C2=O)cc1 | ? | 10µM* | -2% | -11% | -12% | ?
O=C(NCC1(c2ccccc2)CC1)c1nn(-c2ccccc2)c(=O)c2ccccc12 | . | . | . | . | -18% | .
O=C1/C(=C/c2cccnc2)Sc2ccccc21 | -15 | -19% | -14% | 2% | 0% | ?
